Sampled rows, rich in hits. Any-hit rate of the full collection: about 12%.
HP1b chromo inh: HTS for Inhibitors of HP1-beta Chromodomain Interactions with Methylated Histone Tails | AID 540317, 2011 | AlphaScreen HP1-beta / biotin-H3K9me3 peptide binding | Chromobox protein homolog 1 (Homo sapiens), P83916 | hit rate 0.56% among 390,000 | Potency, µM (top dose mostly 114 µM), actives largely listed as inhibitors; further: nearly all actives have a fitted effect of over 70% in size
Target sequence (P83916 whole entry, looked up): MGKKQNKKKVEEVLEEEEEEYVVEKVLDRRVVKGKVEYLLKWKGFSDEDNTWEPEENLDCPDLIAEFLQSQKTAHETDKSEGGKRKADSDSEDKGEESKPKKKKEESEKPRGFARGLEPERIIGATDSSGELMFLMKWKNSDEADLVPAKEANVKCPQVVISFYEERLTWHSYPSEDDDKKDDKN
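Compound inhibition of the preformed complex between 50 nM HP1-beta and 50 nM biotinylated H3K9me3 peptide was read by AlphaScreen. Buffer was PBS pH 7.4 with 0.01% Tween-20. Incubations ran 30 min at room temperature, with 10 ug/mL donor/acceptor beads.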
G9a inh: qHTS Assay for Inhibitors of Histone Lysine Methyltransferase G9a | G9a H3K9 monomethylation, AlphaScreen, 2 h | Potency, µM (doses to about 102 µM), usual class: inhibitors | hit rate 8.8% among 350,000; further: nearly all actives have a fitted effect of over 75% in size
Target sequence (Q96KQ7 913-1193 limits assumed): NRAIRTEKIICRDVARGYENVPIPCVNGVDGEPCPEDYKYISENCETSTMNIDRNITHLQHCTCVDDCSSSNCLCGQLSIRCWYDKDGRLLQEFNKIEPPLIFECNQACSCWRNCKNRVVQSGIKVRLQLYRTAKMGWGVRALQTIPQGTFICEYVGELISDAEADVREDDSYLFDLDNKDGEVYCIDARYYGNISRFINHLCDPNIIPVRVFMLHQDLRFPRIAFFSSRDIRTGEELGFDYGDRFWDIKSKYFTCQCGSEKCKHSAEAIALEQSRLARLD
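Signal arises when biotinylated H3K9 peptide, once monomethylated, bridges streptavidin donor and antibody-captured acceptor beads. Enzyme at 20 nM was preincubated 15 min with test compounds; peptide 500 nM and SAM 20 uM then reacted for 2 h.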
Sfp inh: qHTS Assay for Inhibitors of Bacillus subtilis Sfp phosphopantetheinyl transferase (PPTase). hit rate 3.5% among 310,000. Biochemical Sfp PPTase activity, qHTS. Potency, µM, usual class: inhibitors. 4'-phosphopantetheinyl transferase ffp (Bacillus subtilis), Q9F4F7;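 further: the enzyme is Sfp with the accession as filed and its product quenches rhodamine fluorescence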
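Buffer: 50 mM Hepes-Na pH 7.6, 10 mM MgCl2, 0.01% Nonidet P-40, 0.01% BSA. Enzyme 15 nM, pre-exposed to compound 15 min; substrates then added and fluorescence change tracked over 30 min.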
BAZ2B block: qHTS Assay for Inhibitors of BAZ2B; Bromodomain adjacent to zinc finger domain protein 2B (Homo sapiens), Q9UIF8; AID 504333, 2011; Potency, µM (doses to about 114 µM), hits mostly inhibitors; AlphaScreen BAZ2B-H3K14Ac peptide displacement; hit rate 4.4% among 360,000; further: nearly all actives have a fitted effect of over 60% in size
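Complex of BAZ2B and biotin-H3K14Ac (50 nM apiece) forms over 30 min at RT, then faces library compounds up to 110 uM for another 30 min; AlphaScreen beads added, 20 min dark incubation, luminescence read.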
JMJD2A Tudor inh: qHTS Assay for Inhibitors of JMJD2A-Tudor Domain | Lysine-specific demethylase 4A (Homo sapiens), O75164 | AlphaScreen JMJD2A-Tudor / H3K4me3 peptide binding | Potency, µM (highest dose often 114 µM), hits mostly inhibitors | hit rate 4.4% among 390,000; further: nearly all actives have a fitted effect of over 50% in size
Of the large screens only hits and unclear results are named; the others gave an inactive call; ! = a repeat was not active. The call rests on the fitted dose curve; in most records, active means well fitted curve in the direction sought with a large enough effect; inconclusive means small, poorly fitted or top-dose-only effect, or another doubt; inactive means no such curve, though single readings can be large; an effect the other way counts as inactive or inconclusive.

O=C(/C=C/c1ccco1)Oc1ccc(C(=S)N2CCOCC2)cc1	G9a inh inconclusive, JMJD2A Tudor inh 18µM
Cc1ccc(S(=O)(=O)NCC(c2ccc(N(C)C)cc2)N2CCc3ccccc32)cc1 (centres undefined)	HP1b chromo inh inconclusive, G9a inh 11µM, BAZ2B block 6.3µM, JMJD2A Tudor inh 14µM (no result: Sfp inh)
CCOc1cccc(CC(=O)N2CCc3c([nH]c4ccccc34)C2c2ccc(Cl)cc2)c1OCC (centres undefined)	JMJD2A Tudor inh inconclusive (no result: Sfp inh)
Nc1nc2c(c(=O)[nH]1)C(c1cccc3ccccc13)C1=C(N2)c2ccccc2C1=O (centres undefined)	G9a inh 35µM, Sfp inh 56µM, JMJD2A Tudor inh inconclusive
Cc1ccc2[nH]c3c(=O)n(CC(=O)N(CCN(C)C)Cc4ccccc4)ncc3c2c1	none (no result: Sfp inh)
Cn1cnnc1SCC(=O)NCc1ccccc1	none
O=C(COC(=O)Cc1ccc(F)cc1)Nc1ccc2[nH]c(=O)[nH]c2c1	G9a inh 50µM (no result: Sfp inh)
CCOC(=O)c1c(C)n(-c2ccc(C)cc2)c2ccc(OCC(O)CN3CCN(C)CC3)cc12 (centres undefined)	G9a inh 50µM, Sfp inh 40µM, JMJD2A Tudor inh inconclusive (no result: BAZ2B block)
CCCCNC(=O)COC(=O)c1cc(F)c(F)cc1Cl	none (no result: G9a inh)
Cc1cc(C(=O)COC(=O)CC2Sc3ccccc3NC2=O)c(C)n1-c1ccccc1 (centres undefined)	G9a inh inconclusive, JMJD2A Tudor inh inconclusive
Cc1ccc(CCN2CC(C(=O)NCCCN3CCCCC3)CC2=O)cc1 (centres undefined)	none
CCn1cc(CCC(=O)O)c(C)n1	G9a inh 45µM
CC1CCCN(CC(=O)NNC(=O)COc2ccc(Br)cc2)C1 (centres undefined)	JMJD2A Tudor inh inconclusive (no result: G9a inh, Sfp inh, BAZ2B block)
CC1(C)[N+]([O-])=C2C(=[N+]([O-])C1(C)C)c1ccccc1/C2=N\O	G9a inh 50µM, BAZ2B block inconclusive
Cc1cc(C)cc(-n2c(C)cc(/C=N/NC(=O)CSc3ncccn3)c2C)c1	HP1b chromo inh inconclusive, G9a inh 79µM, BAZ2B block inconclusive, JMJD2A Tudor inh 79µM
COc1ccc(C(C2C(=O)CC(C)(C)CC2=O)C2C(=O)CC(C)(C)CC2=O)cc1	G9a inh 45µM, Sfp inh 25µM
O=C(CNCc1cccs1)Nc1ccc(OC(F)(F)F)cc1	HP1b chromo inh 28.2µM, BAZ2B block 28.2µM, JMJD2A Tudor inh 3.98µM
COc1cc2c(cc1OC)C(C(=O)Nc1ccccn1)C(c1cccnc1)N(C)C2=O (centres undefined)	BAZ2B block 79.4µM (no result: G9a inh)
O=[N+]([O-])c1ccc(SCCc2ccncc2)cc1	HP1b chromo inh inconclusive, G9a inh 11µM, Sfp inh 50µM, BAZ2B block 50µM, JMJD2A Tudor inh 50µM!
c1ccc2c(c1)OCC(c1nn3c(Cn4nnc5ccccc54)nnc3s1)O2 (centres undefined)	HP1b chromo inh inconclusive, G9a inh 5.01µM, Sfp inh 2.51µM, BAZ2B block 50.1µM, JMJD2A Tudor inh inconclusive
CSc1ccccc1OCc1cc(C(=O)N2CCSCC2)no1	G9a inh inconclusive
C=CCn1c(O)c(CN2CCOCC2)c(C)c(C#N)c1=O	G9a inh 50.1µM
COCCCNC(=S)Nc1cccc(S(=O)(=O)NC2=NCCC2)c1	none
Cc1nnc(SCC(=O)Nc2ccc(N3CCOCC3)cc2)n1Cc1ccccc1	none (no result: Sfp inh)
COC(=O)C(C)Sc1nnc(Cc2cc(=O)[nH]c(=O)[nH]2)n1-c1ccc(Cl)cc1 (centres undefined)	G9a inh inconclusive (no result: HP1b chromo inh, JMJD2A Tudor inh)
COc1ccc(-c2cc3ncc(C)n3c(Nc3ncccc3C(N)=O)n2)cc1OC	G9a inh 19µM (no result: HP1b chromo inh, Sfp inh, BAZ2B block, JMJD2A Tudor inh)
O=C(NCCC(=O)N1CCN(c2ccc(F)cc2)CC1)c1ccco1	G9a inh 50µM (no result: Sfp inh)
Cc1ccc(-c2noc(C3CCCN(C(=O)c4ccccc4)C3)n2)o1 (centres undefined)	G9a inh inconclusive
CCC(=O)Nc1ccc(Cl)c(NC(=S)NC(C)=O)c1	G9a inh 28µM
Cc1ccc(NC(=O)CSc2ncccc2C(=O)Oc2ccccc2Cl)cc1Cl	G9a inh inconclusive (no result: Sfp inh)
CCOC(=O)C(=O)Nc1cc(Cl)ccc1C	none
CC(C)C[C@H](NC(=O)[C@@H]1CCCN1C(=O)[C@H](CO)NC(=O)[C@H](Cc1ccccc1)NC(=O)CNC(=O)[C@@H]1CCCN1C(=O)[C@@H]1CCCN1C(=O)[C@@H](N)CCCN=C(N)N)C(=O)O	none (no result: HP1b chromo inh, G9a inh, BAZ2B block, JMJD2A Tudor inh)
Cc1ccc(OCc2nnc(SCc3cc(=O)[nH]c4ccccc34)n2-c2ccccc2)cc1	G9a inh inconclusive, Sfp inh inconclusive, JMJD2A Tudor inh inconclusive
Cc1sc2nc(SCC(=O)Nc3cccc(S(N)(=O)=O)c3)[nH]c(=O)c2c1C	HP1b chromo inh inconclusive, JMJD2A Tudor inh 89.1µM (no result: G9a inh, Sfp inh, BAZ2B block)
N#Cc1c(NC(=O)/C=C/c2ccco2)sc2c1CCCC2	G9a inh inconclusive, Sfp inh inconclusive, BAZ2B block inconclusive
Cc1cccc(NC(=O)CN2C(=O)N/C(=C\c3ccc(-c4cccc(C(=O)O)c4)o3)C2=O)c1	G9a inh 45µM, Sfp inh 40µM
COc1cc(C2/C(=C(\O)c3ccc4c(c3)OCCO4)C(=O)C(=O)N2Cc2ccco2)ccc1O (centres undefined)	G9a inh 50µM
CC(C)c1ccc(NC2CCCN(C(=O)c3cccc(N4CCNC4=O)c3)C2)cc1 (centres undefined)	BAZ2B block inconclusive (no result: G9a inh)
COc1cc(SC)ccc1C(=O)N1CCN(Cc2ccccc2)CC1	none
O=C(Oc1ccccc1Cl)c1ccc2c(=O)n3c(nc2c1)CCC3	G9a inh inconclusive (no result: Sfp inh)
COc1cccc(/C=N/n2c(-c3cc(C)[nH]n3)n[nH]c2=S)c1O	Sfp inh 2.24µM, BAZ2B block inconclusive, JMJD2A Tudor inh 2.82µM (no result: G9a inh)
CN(/N=C/c1ccc([N+](=O)[O-])o1)c1ccccc1	HP1b chromo inh 35µM, G9a inh 22µM, BAZ2B block 14µM, JMJD2A Tudor inh 32µM
N#Cc1ccc(COc2cccnc2[N+](=O)[O-])cc1	none
CC1CCc2c(sc(NC(=O)CSc3ncn[nH]3)c2C#N)C1 (centres undefined)	none
COc1ccc(CCN(C)C/C=C/c2ccccc2)cc1OC	HP1b chromo inh inconclusive, G9a inh 50µM, BAZ2B block inconclusive, JMJD2A Tudor inh 28µM
CCN(C(=O)COC(=O)c1nc(Cl)ccc1Cl)C1CCS(=O)(=O)C1 (centres undefined)	G9a inh 1.4µM (no result: Sfp inh)
O=C(Nc1cccnc1)c1cccc(-c2cc3ccccc3oc2=O)c1	BAZ2B block inconclusive
COc1c(O)c(O)c2oc(-c3ccccc3)cc(=O)c2c1OC	Sfp inh 3.2µM, BAZ2B block inconclusive, JMJD2A Tudor inh inconclusive

Source: PubChem BioAssay (National Center for Advancing Translational Sciences (NCATS))
